The source of these data is PubChem BioAssay.

The structures appear in SMILES notation. The list shows a part of the results. A number with no mark means an inactive call. Calls of active or inactive are those of the source.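 The calls were made as follows: active = signal rise of at least 3 SD above the untreated control mean, in both duplicate wells; inactive = the rest.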

The nature of the test: nonspecific thallium flux increase in parental CHO-K1, confirmation, counter-screen for KCNQ2 potentiator project, cell-based, FluxOR thallium flux, duplicate (AID 2282).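 Also: counter screen of KCNQ2 potentiator hits so any rise reflects channel-independent effects.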 Conditions: parental CHO-K1 cells, FluxOR thallium flux fluorescence; at 10 µM; active compounds read high; zero = vehicle mean+3SD, 100% = vehicle-minus-blank window. Background: The purpose of a counterscreen is to sort out artefacts and off-target activity.
As for `CC(NC(=O)Nc1ccccc1)c1ccccc1` (configuration not stated), the activity increase over 3SD of controls is -4.7%. With `CCCc1nc2sc3c(c2c(=O)n1NC(=O)CCCl)CCCC3` the figure was -7%.

Consider `Cc1cccc(NC(=O)c2nc(S(=O)(=O)Cc3ccccc3)ncc2Cl)c1`, for which the activity increase over 3SD of controls is -15.5%. With `CCC1(C)Cc2c(sc3[nH]c(=S)n(Cc4ccccc4)c(=O)c23)CO1` (configuration not stated) the figure was -13%; with `CCCCNC(=O)Nc1c(C)cc(SC#N)cc1C`, 5.5% (active); with `COc1cccc(NC(=O)C2C(c3ccccc3)C2(Cl)Cl)c1` (configuration not stated), -15.2%. With `Cc1cccc(NC(=S)NC(=O)c2ccc(Br)o2)c1` the figure was -7%; with `O=C(Nc1ccc(Oc2ccccc2)cc1)c1ccco1`, -13.5%; with `S=C(NCc1ccc(Cl)cc1)NC12CC3CC(CC(C3)C1)C2`, 46.3% (active). To `CS(=O)(=O)c1sc(C(=O)NC(=S)Nc2ccc(OC(F)(F)F)cc2)c2c1C=CCC2` belongs -1.6%; to `COc1ccc(C(=O)Nc2ncc3c(n2)-c2ccccc2CC3)cc1`, -7.8%. Turning to `Oc1c(Cl)cc(Cl)cc1/C=N/c1ncn[nH]1`, the activity increase over 3SD of controls is -13.3%.

For `CCn1c(O)c(N=NC2=NC(=O)CS2)c2cc(C)ccc21`, the activity increase over 3SD of controls was -1.5%. In the case of `Cc1ccc(S(=O)(=O)N2CCN(C(=O)COC(=O)c3c(C)cc(C)cc3C)CC2)c(C)c1`, the activity increase over 3SD of controls is -0.8%.

`Cc1ccc(CS(=O)(=O)c2ncc(Cl)c(C(=O)Nc3nnc(C)s3)n2)cc1`: the activity increase over 3SD of controls is 30.6% (active).

In the case of `O=C(NNC1=C(C(=O)C(F)(F)F)CCC1)c1ccncc1`, the activity increase over 3SD of controls is -5.7%.

As for `CC(NC(=O)Nc1cccc([N+](=O)[O-])c1)c1ccc2c(c1)OCO2` (configuration not stated), the activity increase over 3SD of controls is 19.3% (active).
